# Screens deposited in PubChem BioAssay by several laboratories.
# This is a sample that favours compounds with a hit; in the whole collection about 3.3% have one here.
# Gli-Sufu block – blocks Gli-Sufu signaling in a luciferase reporter; AID 588413; inhibition, % at 5 µM; Sufu-KO-LIGHT fibroblasts, Gli luciferase reporter luminescence; 0.74% of 340,000 active;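 active means inhibition above about 55%, limit read from the data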
# SMARCA2 act – SMARCA2 function activation, primary screen; 1% of 370,000 active; MG213 cells, MMTV-luciferase reporter, dexamethasone, overnight; activation, % at 9.1 µM; in the data active means activation above about 7.8%
# 697 NFkB inh – lowers PMA/ionomycin-induced NF-kB signal in 697 B cells; 697 B-cell NF-kB luciferase reporter, 16 h; AID 435022; 0.33% of 330,000 active; inhibition, % at 4 µM; in the data active means inhibition above about 35%
# esBAF inh – blocks esBAF chromatin remodeling in mouse ES cells. Bmi1-luciferase knock-in reporter, 24 h; 100% = twice the neutral-well signal. reporter increase, % at 12.5 µM. 2% of 350,000 active. AID 602393; in the data active means activation above about 40%; inconclusive means no clear call, values can overlap the other calls;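 further: a rise in the Bmi1 reporter signal indicates esBAF inhibition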
# Jurkat NFkB inh – lowers PMA/ionomycin-induced NF-kB signal in Jurkat cells; PMA/ionomycin-induced NF-kB luciferase reporter, luminescence; inhibition, % at 4 µM; 0.53% of 330,000 active; in the data active means inhibition above about 50%
# Jurkat NFkB conf – inhibitors of the PMA/ionomycin-induced NF-kB reporter in Jurkat cells, retest | shares compounds with Jurkat NFkB inh | Jurkat NF-kB luciferase, 16 h | inhibition, % at 4 µM | 27% of 2,700 active | AID 435020;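 active means inhibition reaching about 45% at 4 µM in either replicate, limit read from the data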
# Hits are given with their value; i = inactive; ? = inconclusive; nt = no result shown.
SMILES,Gli-Sufu block,SMARCA2 act,697 NFkB inh,esBAF inh,Jurkat NFkB inh,Jurkat NFkB conf
NC(=O)CN1CCN(CCN2C(=O)c3cccc4cccc(c34)C2=O)CC1,i,i,i,i,i,nt
COCC(=O)N(C)C[C@@H]1Oc2ncc(-c3ccccc3C)cc2C(=O)N([C@H](C)CO)C[C@H]1C,nt,nt,nt,i,nt,nt
CSc1nc(-c2ccccc2)nn1C(=O)c1ccco1,i,i,i,i,i,nt
CCCCOC(=O)Nc1ccc(N2CCCCC2)cc1,i,i,i,i,i,i
COc1ccc(-n2cc(-c3ccccc3)[nH]c2=S)cc1,i,i,i,nt,i,nt
C[C@H](CO)N1C[C@H](C)[C@@H](CN(C)C(=O)Nc2cccc3ccccc23)Oc2ccc(NC(=O)NC3CCCCC3)cc2C1=O,nt,nt,nt,i,nt,nt
C[C@H](NC(=O)C[C@@H]1C=C[C@H](NC(=O)C2CCOCC2)[C@H](CO)O1)c1ccccc1,nt,nt,nt,i,nt,nt
CO[C@@H]1CN(C)C(=O)c2ccc(NC(=O)C3CC3)cc2OC[C@@H](C)N(C(=O)CN2CCOCC2)C[C@@H]1C,nt,nt,nt,i,nt,nt
CC(C)NC(=O)Nc1ccc2c(c1)C(=O)N([C@H](C)CO)C[C@@H](C)[C@@H](CN(C)Cc1ccc(C(=O)O)cc1)OCCCC[C@H](C)O2,nt,nt,nt,i,nt,nt
O=C(c1cc(-c2ccc(Cl)cc2)on1)N1CCOCC1,i,i,i,i,i,nt
O=C(C[C@H]1CC[C@H]2[C@@H](COC[C@H](O)CN2Cc2cccc(F)c2)O1)NCC1CCCCC1,nt,nt,nt,i,nt,nt
COc1ccccc1CNC(=O)C[C@@H]1CC[C@H](NC(=O)CC2CC2)[C@@H](CO)O1,nt,nt,nt,i,nt,nt
CC(=O)Oc1ccc(C(=O)Nc2ccc3c(c2)OCCO3)cc1,i,i,i,i,i,nt
CCCOC(=O)C[N+](C)(C)CCOC1CC2CCC1(C)C2(C)C (stereo not given),i,i,i,nt,i,nt
CSc1ccc(CN2CCN(Cc3ccc([N+](=O)[O-])cc3)CC2)cc1,i,i,i,i,55,i
Cc1ccc(S(=O)(=O)N(C)C[C@H]2Oc3c(NC(=O)C4CCOCC4)cccc3C(=O)N([C@@H](C)CO)C[C@H]2C)cc1,nt,nt,nt,i,nt,nt
O=C(O)C[C@H]1C=C[C@@H](NC(=O)c2ccccc2F)[C@H](CO)O1,nt,nt,nt,i,nt,nt
C[C@@H]1CN([C@@H](C)CO)C(=O)c2cc(-c3ccc(C#N)cc3)cnc2O[C@H]1CN(C)C(=O)c1ccccc1,nt,nt,nt,i,nt,nt
CNC[C@H]1OCCCC[C@H](C)Oc2ccc(NS(=O)(=O)c3ccc(C)cc3)cc2C(=O)N([C@@H](C)CO)C[C@@H]1C,nt,nt,nt,i,nt,nt
COc1ccc(NC(=O)C(=O)NCCC2CCCCN2S(=O)(=O)c2cccs2)cc1 (stereo not given),i,i,i,i,60.8,i
CO[C@H]1CN(C)C(=O)c2ccc(NC(=O)C3CC3)cc2OC[C@@H](C)N(C(=O)NC(C)C)C[C@H]1C,nt,nt,nt,i,nt,nt
CC(=O)Nc1ccc(NC(=O)C(=O)NCC(c2ccco2)N2CCc3ccccc32)cc1 (stereo not given),i,i,i,i,i,nt
O=C(Cc1ccccc1)N1C[C@@H]2[C@H](c3ccccc31)[C@@H](CO)N2C(=O)c1cccc(F)c1,nt,nt,nt,i,nt,nt
C[C@@H]1CN([C@@H](C)CO)C(=O)c2cc(NC(=O)Nc3ccc(F)cc3)ccc2O[C@@H](C)CCCCO[C@H]1CN(C)Cc1ccccc1,nt,nt,nt,i,nt,nt
C=CCn1c(-c2ccc(OC)cc2)nc2nc3ccccc3nc21,i,i,i,nt,i,nt
SMILES,Gli-Sufu block,SMARCA2 act,697 NFkB inh,esBAF inh,Jurkat NFkB inh,Jurkat NFkB conf
C[C@H]1CN([C@@H](C)CO)C(=O)c2cccc(NS(=O)(=O)c3ccc(F)cc3)c2O[C@H]1CN(C)Cc1ccc(C(=O)O)cc1,nt,nt,nt,i,nt,nt
CC(=O)N(C)C[C@H]1Oc2ncc(C#Cc3cccnc3)cc2C(=O)N([C@H](C)CO)C[C@H]1C,nt,nt,nt,i,nt,nt
O=C(O)c1cc(N/N=C/c2ccc(-c3ccccc3)cc2)ccc1Cl,i,i,nt,?,nt,nt
Cc1ccc(/C=N/Nc2cccc3cccnc23)c(O)c1,i,i,i,i,i,i
CCCCC(=NCCc1c(C)[nH]c2ccc(OC)cc12)C1=C(O)CC(c2ccccc2)CC1=O (stereo not given),i,i,i,nt,69,i
C[C@@H]1CCCCO[C@H](CN(C)Cc2ccc(Cl)c(Cl)c2)[C@@H](C)CN([C@@H](C)CO)C(=O)c2cc(NC(=O)Nc3ccc4c(c3)OCO4)ccc2O1,nt,nt,nt,i,nt,nt
NC(=O)c1ccsc1NC(=O)CCc1ccccc1,i,i,i,i,i,nt
CNC(=O)C[C@@H]1CC[C@@H]2[C@H](COc3ccc(NC(=O)Cc4cccs4)cc3C(=O)N2C)O1,nt,nt,nt,i,nt,nt
COc1ccc(Cl)c2sc(N(CCN(C)C)C(=O)CCS(=O)(=O)c3ccc(C)cc3)nc12,i,i,i,i,i,nt
O=C(Nc1ccc(-c2nc3ccccc3o2)cc1)C1CCCO1 (stereo not given),i,i,i,i,i,i
Cc1csc2sc(-c3ccnc(SCC(=O)NCc4ccccc4)n3)c(C)c12,i,i,i,nt,69,i
Brc1ccc2nc(-c3c[nH]c4ccccc34)cn2c1,i,i,i,i,i,i
Cc1ccccc1S(=O)(=O)N(C)C[C@@H]1OCc2cn(nn2)CCCC(=O)N([C@@H](C)CO)C[C@@H]1C,nt,nt,nt,i,nt,nt
C[C@H]1CN([C@@H](C)CO)C(=O)c2cc(-c3cccnc3)cnc2O[C@H]1CN(C)C(=O)Nc1ccc(C(F)(F)F)cc1,nt,nt,nt,i,nt,nt
COc1ccc2oc(=N)c(C(=O)Nc3ccccc3Cl)cc2c1,i,i,i,56,i,i
C[C@H]1CN([C@@H](C)CO)C(=O)Cc2cc(NC(=O)Nc3cccc4ccccc34)ccc2O[C@@H]1CN(C)C(=O)Nc1ccc2c(c1)OCO2,nt,nt,nt,i,nt,nt
CC1CCN(C(=O)c2cc3ccccc3c(=O)o2)CC1,i,i,i,nt,i,nt
CO[C@@H](CN(C)C(=O)C1CC1)[C@@H](C)CN(C(=O)Nc1ccc(C(F)(F)F)cc1)[C@H](C)CO,nt,nt,nt,i,nt,nt
CS(=O)(=O)c1ccc(Sc2nc3ccccc3s2)c([N+](=O)[O-])c1,i,nt,i,nt,94,58
C[C@@H]1CN([C@H](C)CO)S(=O)(=O)c2ccc(C3=CCCCC3)cc2O[C@H]1CN(C)C(=O)c1ccccc1,nt,nt,nt,i,nt,nt
COc1cccc(NC(=O)CSc2nnc(-c3ccc(C)cc3)o2)c1,i,i,i,59.7,i,i
O=C(Cc1cccs1)Nc1ccccc1-c1nc2ccccc2[nH]1,i,nt,i,nt,i,nt
Cc1cccc(N2CCN(C(=O)c3cc(S(=O)(=O)N4CCCC4)cn3C)CC2)c1C,i,i,i,i,61,i
O=C(Nc1cccc(S(=O)(=O)N2CCCC2)c1)c1ccc(Cl)nc1,i,i,i,i,63,i
COc1cc(/C=C(/C#N)c2nc3ccccc3[nH]2)ccc1OCC(=O)Nc1ccccc1C,i,i,i,i,52.8,i
SMILES,Gli-Sufu block,SMARCA2 act,697 NFkB inh,esBAF inh,Jurkat NFkB inh,Jurkat NFkB conf
Cc1ccc(CCC(=O)Nc2ncc(Cc3cccc(Cl)c3Cl)s2)o1,i,i,i,i,72,i
COCCNc1c(-c2ccc(OC)c(OC)c2)nc2ccc(Cl)cn12,i,i,i,nt,i,nt
Cc1ccc(C)c(OCCn2nnc3ccccc32)c1,i,i,i,i,i,nt
Cc1ccccc1-c1cnc2c(c1)C(=O)N([C@H](C)CO)C[C@H](C)[C@H](CN(C)C(=O)c1cccnc1)O2,nt,nt,nt,i,nt,nt
Cc1cccc(N2CCN(C(=O)c3ccnn3C)CC2)c1C,i,i,i,nt,i,nt
CCCC(=O)Nc1ccc2c(c1)C(=O)N(C)C[C@H](OC)[C@H](C)CN(Cc1ccncc1)[C@@H](C)CO2,nt,nt,nt,i,nt,nt
